Assay results reported in PubChem BioAssay (Tox21).
Records with an inconclusive call do not appear. A number with no mark means an inactive call. Active and inactive are the calls of the source. Calls come from the whole dose curve; as a rule, active = well fitted cell-killing curve with a large enough effect in the repeat runs; inconclusive = weak or mixed curves, or effect the other way; inactive = no such curve, though single readings can be large or run the other way.

Test: qHTS assay to identify small molecule antagonists of the progesterone receptor (PR) signaling pathway - cell viability counter screen (AID 1346798); note: nearly all actives have a fitted effect of over 50% in size
Settings: PR-UAS-bla HEK293T viability, CellTiter-Glo luminescence, 16 h; series mostly up to 92.4 µM; activity change, negative = cytotoxicity: at the top concentration
From the text: National Center for Advancing Translational Sciences [NCATS]
NIH Chemical Genomics Center [NCGC]
U.S. Environmental Protection Agency [EPA]
National Institutes of Environmental Health Sciences [NIEHS]
National Toxicology Program [NTP]
U.S. Food and Drug Administration [FDA]
Progesterone receptor (PR), a nuclear hormone receptor, plays an important role in development, metabolic homeostasis and reproduction. It is activated by the steroid hormone progesterone. Endocrine disrupting chemicals (EDCs) and their interactions with steroid hormone receptors like PR causes disruption of normal endocrine function. To identify the compounds that inhibit PR signaling, a PR-UAS-bla GripTite cell line i.e. PR-UAS-bla HEK293T (Invitrogen, Carlsbad, CA, USA) containing a beta-lactamase reporter gene under the control of an UAS response element was used to screen Tox21 10K compound library. The cytotoxicity of the Tox21 compound library against the PR-bla cell line was tested in parallel by measuring the cell viability using CellTiter-Glo assay in the same wells.
Tox21 Assay Protocol Summary:
PR-UAS-bla HEK293T cells were dispensed at 3,000 cells/4 uL of assay medium containing 2% charcoal stripped FBS per well into black wall/clear-bottom 1536-well plates using a Multidrop Combi (ThermoFisher Scientific, Waltham, MA) dispenser. After the assay plates were incubated at a 37C and 5% CO2 for 4 hr, 23 nL of compounds dissolved in DMSO, positive controls or DMSO only was transferred to the assay plate by a Pintool station (Kalypsys, San Diego, CA), followed by addition of 1 uL of R5020 in assay medium using a Flying Reagent Dispenser (FRD, Aurora Discovery, San Diego, CA). The plates were incubated at 37C and 5% CO2 for 16 hr. Then 1 uL of LiveBLAzer B/G FRET substrate was added using a Flying Reagent Dispenser, the plates were incubated at room temperature for 2 hours, and fluorescence intensity was measured by an Envision plate reader (PerkinElmer, Shelton, CT). For cell viability readout that measures cytotoxicity, 4 uL/well of CellTiter-Glo reagent was added into the assay plates using a FRD. After 30 min incubation at room temperature, the luminescence intensity in the plates was measured using a ViewLux (PerkinElmer) plate reader.
% is set by controls: 0 for no effect and ±100 for the full control effect; potency is the fitted concentration of half-maximal effect.

Going from C/C(C=O)=C\c1ccccc1 to O=P(O)(O)Oc1ccccc1, the “activity change, negative = cytotoxicity” value falls from -5.88% to -7.96%.

Going from NC(=O)c1ccccc1[N+](=O)[O-] to O=C(/C=C/c1ccc([N+](=O)[O-])cc1)c1ccccc1, the “activity change, negative = cytotoxicity” value falls from 6.11% to 0.221%.

Compared with O=C(O)c1cc(Cl)cc(Cl)c1O, Nc1c(Cl)cc(Cl)cc1[N+](=O)[O-] is higher in “activity change, negative = cytotoxicity” value: -23.9% for the first, 0.996% for the second.

First: CNCc1ccc(NC(=O)c2c[nH]c3c2C(=O)CCC3)cc1
Second: O=C(c1ccccc1)C1CCC1
The “activity change, negative = cytotoxicity” value of the first is higher: 20.7% for the first, -13.1% for the second.

Compared with C=CC(=O)NC(C)C, CC(=O)OCCC(C)CC(C)(C)C (stereo not given) is higher in “activity change, negative = cytotoxicity” value: -4.17% for the first, 2.59% for the second.

First: CSSc1ccoc1C
Second: CC(C)(O)CCc1ccccc1
The “activity change, negative = cytotoxicity” value of the first is lower: -1.59% for the first, 5.11% for the second.

First: O=S(=O)(O)CO
Second: CC(CO)(CO)C(=O)O
The “activity change, negative = cytotoxicity” value of the first is lower: -0.149% for the first, 0.92% for the second.

First: CCC(C)(C)C(=O)O
Second: COC(CC(C)CCCC(C)(C)O)OC (stereo not given)
The “activity change, negative = cytotoxicity” value of the first is higher: 0.753% for the first, -2.97% for the second.

Compared with C=C(C)C(=O)OCCC(F)(F)C(F)(F)C(F)(F)C(F)(F)C(F)(F)C(F)(F)F, CCCCCCCCCCCC(=O)OCC(O)CO (stereo not given) is lower in “activity change, negative = cytotoxicity” value: 9.31% for the first, -1.12% for the second.

Compared with O=C(CCS)OCC(COC(=O)CCS)(COC(=O)CCS)COC(=O)CCS, CCCCCCCCCCCCCCCC(=O)OCC is lower in “activity change, negative = cytotoxicity” value: 2.91% for the first, -3.74% for the second.

With CC1CCC(C(C)CS)CC1S (stereo not given) the “activity change, negative = cytotoxicity” value was 3.88%.

Compared with Cc1cccc(C)c1NC(=O)c1cc(S(N)(=O)=O)c(Cl)cc1O, O=C(Nc1ccc(C(=O)O)c(O)c1)c1ccccc1 is lower in “activity change, negative = cytotoxicity” value: 0.402% [at 42.5 µM] for the first, -11.1% [at 42.5 µM] for the second.

Going from Oc1cccc2[nH]ccc12 to CC(=O)N[C@@H](Cc1ccc(O)cc1)C(=O)O, the “activity change, negative = cytotoxicity” value falls from 6.75% [at 42.5 µM] to -4.26% [at 42.5 µM].

Compared with CNc1c2c(nn1C)CCCC2, COc1cc(C(C)=O)ccc1OCCCN1CCC(c2noc3cc(F)ccc23)CC1 is higher in “activity change, negative = cytotoxicity” value: 0.471% [at 42.5 µM] for the first, 8.24% [at 42.5 µM] for the second.

Going from Nc1nc2ccc(OC(F)(F)F)cc2s1 to COc1cc(NC(C)CCCN)c2ncccc2c1 (stereo not given), the “activity change, negative = cytotoxicity” value falls from 22.4% [at 42.5 µM] to -15.3% [at 42.5 µM].

Going from O=C1[C@@H]2[C@H]3CC[C@H](C3)[C@@H]2C(=O)N1CCCCN1CCN(c2ncccn2)CC1 to COc1ccc(CCN(C)CCCN2CCc3cc(OC)c(OC)cc3CC2=O)cc1OC, the “activity change, negative = cytotoxicity” value falls from -0.256% [at 42.5 µM] to -16.8% [at 42.5 µM].

Going from CCN(CC)CCNC(=O)c1cc(Cl)c(N)cc1OC to COc1cc(NCc2ccc3nc(N)nc(N)c3c2C)cc(OC)c1OC, the “activity change, negative = cytotoxicity” value falls from 1.46% [at 42.5 µM] to -6.86% [at 42.5 µM].

First: Cc1ccc2nc(N)[nH]c(=O)c2c1Sc1ccncc1
Second: CC(C)(C)NCC(O)COc1cccc2c1C[C@H](O)[C@H](O)C2 (stereo not given in full)
The “activity change, negative = cytotoxicity” value of the first is higher: 15.4% [at 42.5 µM] for the first, 6.39% [at 42.5 µM] for the second.

First: CCCCCCCC/C=C/C(=O)O
Second: CC12CC3CC(C)(C1)CC(N)(C3)C2
The “activity change, negative = cytotoxicity” value of the first is higher: -1.95% [at 42.5 µM] for the first, -13.9% [at 42.5 µM] for the second.

For CNS(=O)(=O)c1cc(C(=O)N2CCC(CCN3C4CCC3CC(n3c(C)nc5ccccc53)C4)(c3cccc(F)c3)CC2)c(Cl)cc1F (stereo not given), the Potency was 24.3 µM (active).
For CO[C@@H]1[C@@H](OC)[C@H](C)[C@@](O)(CC(=O)O)O[C@H]1[C@H](C)[C@H]1O[C@@]2(CC[C@@](C)([C@H]3CC[C@@](C)([C@@H]4O[C@@H]([C@H]5O[C@](C)(O)[C@H](C)C[C@@H]5C)C[C@@H]4OC4C[C@H](OC)[C@@H](OC)[C@H](C)O4)O3)O2)C[C@H](O)[C@H]1C (stereo not given in full), the Potency was 18.8 µM (active).

For CCC(Cl)CC(Cl)C(Cl)C(Cl)C(Cl)C(C)Cl (stereo not given), the activity change, negative = cytotoxicity was -5.89% [at 18.9 µM].
